Structures are written as SMILES. For some assays here: Entries with a potency or affinity are not part of this list.

Design in all cases: scale not given: direction of the effect not stated beside the values
The target in assay [1] is Protein translocase subunit SecA (Escherichia coli (strain K12)) (UniProt P10408). The experiment in a line: Assay to Identify E. coli SecA ATPase Inhibitors. To be noted: 30 µM. It counts as functional.
Assay [2] has as its target T1, Ubiquitin-activating enzyme e1, putative (Leishmania donovani (strain BPK282A1)) (UniProt E9BSI1).
T1 sequence (whole entry): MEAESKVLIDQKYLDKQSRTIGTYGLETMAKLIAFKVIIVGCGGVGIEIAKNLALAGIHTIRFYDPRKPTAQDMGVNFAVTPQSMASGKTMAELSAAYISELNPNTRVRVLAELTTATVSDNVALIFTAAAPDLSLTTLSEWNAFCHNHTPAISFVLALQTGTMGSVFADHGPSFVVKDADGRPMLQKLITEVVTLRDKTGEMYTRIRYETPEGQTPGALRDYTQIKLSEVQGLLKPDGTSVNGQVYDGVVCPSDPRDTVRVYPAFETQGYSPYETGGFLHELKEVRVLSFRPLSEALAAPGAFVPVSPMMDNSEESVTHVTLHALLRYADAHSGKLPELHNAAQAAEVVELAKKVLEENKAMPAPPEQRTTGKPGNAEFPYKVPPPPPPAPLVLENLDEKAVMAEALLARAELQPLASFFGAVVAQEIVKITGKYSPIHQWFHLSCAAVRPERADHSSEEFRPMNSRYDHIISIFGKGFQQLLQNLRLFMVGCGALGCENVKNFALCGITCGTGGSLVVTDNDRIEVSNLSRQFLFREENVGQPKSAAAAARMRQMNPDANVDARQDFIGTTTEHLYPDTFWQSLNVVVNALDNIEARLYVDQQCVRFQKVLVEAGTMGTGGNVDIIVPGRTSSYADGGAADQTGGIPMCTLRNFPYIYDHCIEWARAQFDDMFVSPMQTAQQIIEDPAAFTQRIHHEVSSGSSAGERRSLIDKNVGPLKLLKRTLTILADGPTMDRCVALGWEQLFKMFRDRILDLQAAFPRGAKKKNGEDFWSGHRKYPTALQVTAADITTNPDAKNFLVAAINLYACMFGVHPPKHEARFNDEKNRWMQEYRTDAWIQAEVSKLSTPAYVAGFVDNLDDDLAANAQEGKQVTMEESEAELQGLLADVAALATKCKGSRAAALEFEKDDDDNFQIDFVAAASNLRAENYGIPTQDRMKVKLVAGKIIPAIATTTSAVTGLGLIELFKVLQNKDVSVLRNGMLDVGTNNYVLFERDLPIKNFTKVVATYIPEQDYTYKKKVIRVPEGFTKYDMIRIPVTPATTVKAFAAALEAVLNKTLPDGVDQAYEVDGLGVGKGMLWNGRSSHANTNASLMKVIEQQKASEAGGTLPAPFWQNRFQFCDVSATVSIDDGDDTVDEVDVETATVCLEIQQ
The experiment in a line: Leishmania donovani Ubiquitin Activating Enzyme (LdE1). It is filed as functional. To be noted: 30 µM.

Assay [3] deals with Sialic acid-binding Ig-like lectin 9 (Homo sapiens) (UniProt Q9Y336). The experiment in a line: Hs-Siglec9 ALPHAscreen SOP 20170721. As to conditions: 10 µM.
Sequence of Sialic acid-binding Ig-like lectin 9 (Homo sapiens) (Q9Y336 whole entry): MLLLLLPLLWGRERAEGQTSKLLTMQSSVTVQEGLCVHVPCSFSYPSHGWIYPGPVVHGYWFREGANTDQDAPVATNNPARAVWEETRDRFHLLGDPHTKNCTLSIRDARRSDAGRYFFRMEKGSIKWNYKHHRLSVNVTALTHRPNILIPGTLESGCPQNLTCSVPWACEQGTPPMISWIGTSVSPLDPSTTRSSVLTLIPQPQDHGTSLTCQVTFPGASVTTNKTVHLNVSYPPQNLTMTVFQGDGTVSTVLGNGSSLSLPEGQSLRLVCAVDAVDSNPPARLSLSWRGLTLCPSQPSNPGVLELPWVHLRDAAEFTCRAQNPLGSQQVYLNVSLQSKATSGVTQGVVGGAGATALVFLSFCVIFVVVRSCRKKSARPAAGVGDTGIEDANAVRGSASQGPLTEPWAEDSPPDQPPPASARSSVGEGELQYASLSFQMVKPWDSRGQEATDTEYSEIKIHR
The subject of assay [4] is Trypanosoma cruzi. The experiment in a line: Trypanosoma cruzi phosphomannomutase and mannose-1-phosphate guanylyltransferase assay. It counts as functional. To be noted: 10 µM.
Assay [5] addresses T2, Arginase-2, mitochondrial (Homo sapiens) (UniProt P78540).
T2 sequence (whole entry): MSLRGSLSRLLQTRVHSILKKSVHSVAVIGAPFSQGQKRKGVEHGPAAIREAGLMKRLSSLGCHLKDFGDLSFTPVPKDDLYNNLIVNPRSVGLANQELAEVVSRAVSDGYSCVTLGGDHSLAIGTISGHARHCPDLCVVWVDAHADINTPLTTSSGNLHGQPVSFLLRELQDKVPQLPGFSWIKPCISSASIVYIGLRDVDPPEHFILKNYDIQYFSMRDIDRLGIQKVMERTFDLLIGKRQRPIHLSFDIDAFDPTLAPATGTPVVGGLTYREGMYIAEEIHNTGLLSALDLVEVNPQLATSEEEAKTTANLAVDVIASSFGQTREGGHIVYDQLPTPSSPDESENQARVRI
The experiment in a line: in vitro enzyme assay to detect the production of urea directly proportional to the activity of Arginase II. Further: in the data most compounds retested in dose-response had high values. To be noted: 33.3 µM. It is filed as functional.

Assay [6] addresses T3, Proteasome subunit beta (Trypanosoma cruzi) (UniProt O96673).
T3 sequence (whole entry): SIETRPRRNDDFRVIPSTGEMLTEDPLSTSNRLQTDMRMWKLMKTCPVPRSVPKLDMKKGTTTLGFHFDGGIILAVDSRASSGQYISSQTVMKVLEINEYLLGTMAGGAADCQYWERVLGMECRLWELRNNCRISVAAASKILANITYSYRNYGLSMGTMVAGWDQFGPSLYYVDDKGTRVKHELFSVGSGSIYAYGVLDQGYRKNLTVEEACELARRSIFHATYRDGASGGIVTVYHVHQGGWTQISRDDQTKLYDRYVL
The experiment in a line: Trypanosoma cruzi proteasome chymotrypsin-like activity (TcProtChymo) assay. Further: in the data most compounds retested in dose-response had high values. To be noted: 9.37 µM. It is filed as functional.

The species named for assay [7] is Homo sapiens. The experiment in a line: To identify inhibition of the IFN signalling (Jak-Stat) pathway via expression of an eGFP reporter gene under the control of an IFN-stimulated response element (ISRE) containing MxA promoter. To be noted: 30 µM. It is filed as functional.
Assay [8] addresses T4, Tyrosyl-tRNA synthetase, putative (Trypanosoma cruzi (strain CL Brener)) (UniProt Q4DSP6).
T4 sequence (whole entry): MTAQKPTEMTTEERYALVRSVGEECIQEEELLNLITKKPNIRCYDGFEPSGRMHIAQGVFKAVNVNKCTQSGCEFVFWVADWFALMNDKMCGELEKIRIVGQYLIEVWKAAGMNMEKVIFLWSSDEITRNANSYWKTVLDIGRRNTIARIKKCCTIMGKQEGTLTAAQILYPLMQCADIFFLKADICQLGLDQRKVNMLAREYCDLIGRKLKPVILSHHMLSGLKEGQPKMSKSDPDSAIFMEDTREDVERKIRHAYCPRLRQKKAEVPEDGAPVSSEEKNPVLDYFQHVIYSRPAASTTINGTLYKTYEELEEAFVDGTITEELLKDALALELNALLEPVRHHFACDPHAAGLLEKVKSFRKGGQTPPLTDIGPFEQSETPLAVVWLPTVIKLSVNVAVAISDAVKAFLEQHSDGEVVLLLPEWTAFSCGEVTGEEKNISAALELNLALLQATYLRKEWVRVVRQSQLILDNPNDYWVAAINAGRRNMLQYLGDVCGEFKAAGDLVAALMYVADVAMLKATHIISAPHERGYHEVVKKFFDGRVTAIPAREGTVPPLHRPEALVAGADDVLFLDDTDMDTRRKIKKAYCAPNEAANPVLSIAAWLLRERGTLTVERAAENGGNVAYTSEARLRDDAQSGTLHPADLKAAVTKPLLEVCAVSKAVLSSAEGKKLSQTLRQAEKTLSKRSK
The experiment in a line: Trypanosoma cruzi tyrosyl tRNA synthetase (TcYRS) _High Tyrosine SOP. Further: in the data most compounds retested in dose-response had high values. It is filed as functional. To be noted: 30 µM.

Assay [9] has as its target T4, Tyrosyl-tRNA synthetase, putative (Trypanosoma cruzi (strain CL Brener)). The experiment in a line: Trypanosoma cruzi tyrosyl tRNA synthetase (TcYRS) SOP. It is filed as functional. As to conditions: 30 µM.
For assay [10], the target named is Chromo domain-containing protein 1 (Saccharomyces cerevisiae (strain ATCC 204508 / S288c) (Baker's yeast)) (UniProt P32657). The experiment in a line: ScCHD-1 Enzyme Inhibition Assay. Further: in the data most compounds retested in dose-response had high values. It counts as functional. As to conditions: 30 µM.
Sequence of Chromo domain-containing protein 1 (Saccharomyces cerevisiae (strain ATCC 204508 / S288c) (Baker's yeast)) (P32657 whole entry, the tested form may be a part): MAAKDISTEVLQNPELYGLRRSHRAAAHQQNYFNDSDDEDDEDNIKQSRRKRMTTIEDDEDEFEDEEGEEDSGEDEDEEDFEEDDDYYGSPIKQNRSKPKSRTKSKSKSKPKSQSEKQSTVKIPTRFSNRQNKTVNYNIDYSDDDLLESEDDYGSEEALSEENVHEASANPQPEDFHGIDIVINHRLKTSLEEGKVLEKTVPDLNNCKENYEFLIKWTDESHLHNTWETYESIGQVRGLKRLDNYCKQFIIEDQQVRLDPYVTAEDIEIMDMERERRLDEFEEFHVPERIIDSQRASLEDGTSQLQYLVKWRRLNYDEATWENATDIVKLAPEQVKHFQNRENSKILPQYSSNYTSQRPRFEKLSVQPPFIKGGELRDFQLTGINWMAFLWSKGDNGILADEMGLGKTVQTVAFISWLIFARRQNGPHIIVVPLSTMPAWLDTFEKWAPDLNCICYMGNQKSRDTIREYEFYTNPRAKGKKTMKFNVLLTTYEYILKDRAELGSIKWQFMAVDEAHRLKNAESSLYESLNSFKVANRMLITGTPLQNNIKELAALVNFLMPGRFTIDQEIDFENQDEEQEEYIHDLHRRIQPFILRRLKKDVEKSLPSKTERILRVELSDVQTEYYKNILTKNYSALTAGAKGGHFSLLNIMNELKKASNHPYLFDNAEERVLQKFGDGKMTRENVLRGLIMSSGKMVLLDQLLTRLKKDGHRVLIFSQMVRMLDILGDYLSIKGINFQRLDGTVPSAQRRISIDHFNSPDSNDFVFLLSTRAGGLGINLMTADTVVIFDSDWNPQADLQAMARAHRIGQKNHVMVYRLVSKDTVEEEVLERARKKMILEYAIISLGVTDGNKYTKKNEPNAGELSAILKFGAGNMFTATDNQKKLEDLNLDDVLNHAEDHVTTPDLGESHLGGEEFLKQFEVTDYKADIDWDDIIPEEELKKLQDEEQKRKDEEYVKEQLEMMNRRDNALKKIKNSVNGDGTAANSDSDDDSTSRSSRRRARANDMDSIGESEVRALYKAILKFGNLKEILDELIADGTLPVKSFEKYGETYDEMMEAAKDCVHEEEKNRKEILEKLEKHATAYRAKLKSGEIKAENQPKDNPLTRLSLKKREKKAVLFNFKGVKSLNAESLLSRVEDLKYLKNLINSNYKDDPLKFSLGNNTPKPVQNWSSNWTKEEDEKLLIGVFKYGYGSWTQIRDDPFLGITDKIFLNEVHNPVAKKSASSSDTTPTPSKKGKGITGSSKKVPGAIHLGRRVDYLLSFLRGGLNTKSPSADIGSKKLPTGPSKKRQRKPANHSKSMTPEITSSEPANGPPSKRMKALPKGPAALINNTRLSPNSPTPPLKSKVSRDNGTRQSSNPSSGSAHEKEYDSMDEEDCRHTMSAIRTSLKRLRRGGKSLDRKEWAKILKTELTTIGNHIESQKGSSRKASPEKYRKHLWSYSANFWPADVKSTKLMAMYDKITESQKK

Sequence of Protein translocase subunit SecA (Escherichia coli (strain K12)) (P10408 whole entry): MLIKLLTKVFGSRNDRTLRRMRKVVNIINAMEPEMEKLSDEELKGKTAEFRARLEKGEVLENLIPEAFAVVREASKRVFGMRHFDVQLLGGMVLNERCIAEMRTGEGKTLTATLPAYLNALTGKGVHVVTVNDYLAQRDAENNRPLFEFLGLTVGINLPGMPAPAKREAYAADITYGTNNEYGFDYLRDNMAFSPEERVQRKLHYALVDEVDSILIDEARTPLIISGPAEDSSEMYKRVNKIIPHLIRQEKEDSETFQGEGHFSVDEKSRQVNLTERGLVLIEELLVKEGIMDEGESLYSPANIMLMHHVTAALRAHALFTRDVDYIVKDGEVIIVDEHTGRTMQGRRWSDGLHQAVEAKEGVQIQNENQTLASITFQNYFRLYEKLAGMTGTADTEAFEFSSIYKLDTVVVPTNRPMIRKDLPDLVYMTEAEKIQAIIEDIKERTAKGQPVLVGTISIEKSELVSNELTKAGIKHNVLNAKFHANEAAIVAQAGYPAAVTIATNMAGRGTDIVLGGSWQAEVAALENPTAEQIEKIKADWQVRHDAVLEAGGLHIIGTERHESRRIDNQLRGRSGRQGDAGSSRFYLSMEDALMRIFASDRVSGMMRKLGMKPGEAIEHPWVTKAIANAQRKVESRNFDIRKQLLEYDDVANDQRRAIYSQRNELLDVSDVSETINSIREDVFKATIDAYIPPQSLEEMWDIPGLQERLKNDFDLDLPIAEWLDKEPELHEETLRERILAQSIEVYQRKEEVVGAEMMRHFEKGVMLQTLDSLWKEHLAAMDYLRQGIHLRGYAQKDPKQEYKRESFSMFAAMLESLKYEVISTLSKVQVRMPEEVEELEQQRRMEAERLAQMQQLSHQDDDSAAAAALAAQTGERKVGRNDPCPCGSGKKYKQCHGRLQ

As for `Cc1ccc(NC(=O)N2C[C@H]3CC[C@@H]2CN(Cc2cscn2)C3)cc1`, the Percent Effect was -8.89% in [1]; 2.7% in assay [2]; 16.7% in [3]; 2.42% in assay [4]; 5.25% in assay [5]; 4.45% in assay [6]. The Percent Effect in assay [7] stood at 0.0605%; in assay [8] it was 6.92%; in assay [9] it was 12.2%; in assay [10], 0.126%.
For the compound `c1cc(CN2Cc3nnn(CC4CC4)c3C(COCC3CC3)C2)co1` (stereo not given), the Percent Effect in assay [1] is -5.88%; in assay [2], 3.9%; in assay [3], 10.3%; in assay [4], 9.83%; in assay [5] it was -8.1%; in assay [6], 9.62%. Also, the Percent Effect in [7] is -0.188%; in [8] it was 3.68%; in assay [9], 12.8%; in assay [10], 2.41%.
With `CCN1CCN(c2ccc(CNC(=O)c3c(C)noc3C)cn2)CC1`, the Percent Effect was -1.13% in assay [1]; 21.3% in assay [2]; -5.5% in [3]; 3.01% in [4]; 2.66% in assay [5]; 23.8% in assay [6]. Besides, the Percent Effect was 1.82% in assay [7], 1.58% in assay [8], 15.4% in assay [9] and -14.6% in [10].
With `Cc1ccc(F)cc1C(=O)N1C[C@@H](CN2CCOCC2)[C@@H](CO)C1`, the Percent Effect in assay [1] is -9.2%; in [2], 8.11%; in [3], 5.12%; in assay [4], 2.23%; in [5], 4.54%; in [6], 9.76%. The Percent Effect in assay [7] was 2.21%; in assay [8], 5.85%; in [9], 9.76%; in [10], -3.39%.
In the case of `Cc1nc(C)n(CC2CCCN2Cc2cn(-c3ccccc3)nn2)n1` (stereo not given), the Percent Effect is -2.72% in assay [1]; -2.67% in assay [2]; 1.09% in [3]; -1% in assay [4]; -1.77% in [5]; 2.97% in assay [6]. Moreover, the Percent Effect in assay [7] is -1.44%; in [8] it was 3.68%; in assay [9] it was 0%; in assay [10], -6.83%.
In the case of `O=C1NC2(CCN(Cc3cccnc3)CC2)CC1c1ccncc1` (stereo not given), the Percent Effect is -3.31% in assay [1]; 6.49% in assay [2]; -5.51% in assay [3]; -7.69% in [4]; -0.405% in assay [5]; 19% in [6]. In addition, the Percent Effect in assay [7] was -18.7%; in assay [8] it was 1.58%; in [9], 10.3%; in [10], 4.74%.
Regarding `Cc1nn(C)c(Cl)c1CNCc1ccc(OCC(N)=O)cc1`, the Percent Effect in [1] is -6.28%; in assay [2] it was 10.7%; in [3], 0.0227%; in assay [4], 4.42%; in assay [5], 2.22%; in [6], 10.9%. Besides, the Percent Effect in assay [7] was 16.6%; in assay [8], 1.58%; in assay [9] it was 12.8%; in assay [10], -10.2%.
`CCn1ccnc1CNCC1CCCN1c1cc(NC)ncn1` (stereo not given): the Percent Effect in assay [1] is -2.03%; in [2] it was 0%; in assay [3], 1.76%; in assay [4], -5.62%; in assay [5], 2.66%; in assay [6], 4.5%. The Percent Effect in assay [7] is 12.1%; in [8], 4.74%; in [9], 5.13%; in assay [10], -7.63%.
With `COC[C@@]12CC[C@@H](N3CCOCC3)C[C@H]1CCN(c1ncccn1)C2`, the Percent Effect was -6.56% in [1]; 13.5% in [2]; 17.1% in assay [3]; 6.5% in assay [4]; 19.9% in assay [5]; 14.7% in assay [6]. Also, the Percent Effect in assay [7] came out at 0.0489%; in assay [8], 4.79%; in [9] it was 12.2%; in assay [10], 88.3%.
On to `CC(Cn1cccn1)NC(=O)N1CCN(Cc2cccnc2)CC1` (stereo not given), for which the Percent Effect in assay [1] was -6.34%; in assay [2] it was 7.79%; in assay [3], 1.46%; in assay [4], 1.87%; in assay [5], -1.02%; in assay [6] it was 11.2%. The Percent Effect is -5.12% in assay [7], 5.88% in assay [8], 23.5% in [9] and -16.2% in assay [10].
As for `CCc1ccsc1C(=O)N1CCN(CC(O)CC)CC1` (stereo not given), the Percent Effect in assay [1] is -2.73%; in [2] it was 7.79%; in [3], 4.04%; in [4] it was 4.66%; in assay [5], -3.48%; in [6] it was 0.877%. The Percent Effect in [7] was -8.47%; in [8], 2.94%; in [9] it was 21.2%; in [10] it was -7.9%.
Take `CC(=O)N1CCCC1c1cc(N2CCN(C3CCCC3)CC2)cc(C)n1` (stereo not given): the Percent Effect in [1] is -0.907%; in assay [2] it was 17.3%; in [3], -8.17%; in assay [4], -2.96%; in assay [5] it was 1.33%; in assay [6] it was 7.22%. In addition, the Percent Effect was 6.74% in assay [7], 4.23% in assay [8], 15% in assay [9] and -23.3% in assay [10].
Take `Cc1ccc([C@@H]2CN(C(=O)c3ccc[nH]3)C[C@H]2NC(=O)C2CC2)cc1`: the Percent Effect in [1] was -2.9%; in assay [2] it was 5.41%; in assay [3] it was 1.4%; in [4], -4.56%; in [5] it was -3.85%; in assay [6], 17.3%. Further, the Percent Effect in [7] is 30.6%; in assay [8] it was 2.66%; in assay [9] it was 7.32%; in assay [10] it was -6.72%.
As to `CCn1cc(NC(=O)CCc2ccc3c(c2)OCCCO3)cn1`, the Percent Effect in [1] was -5.48%; in assay [2] it was 15.6%; in assay [3] it was 6.08%; in [4] it was 4.85%; in [5], -6.35%; in [6], 2.28%. Further, the Percent Effect in assay [7] is 0.692%; in [8] it was 6.86%; in [9] it was 23.5%; in [10] it was -12.8%.
